Measured values: PubChem BioAssay (Tox21)
Unmarked numbers belong to inactive results. Records with an inconclusive call do not appear. Entries that show only a call come without a potency. The source made the active and inactive calls. Unless noted, the call rests on the fitted dose curve; in most records, active means well fitted curve in the direction sought with a large enough effect in the repeat runs; inconclusive means weak or mixed curves; inactive means no such curve, though single readings can be large; an effect the other way counts as inactive or inconclusive.

Key:
[1] = qHTS assay to identify small molecule agonists of the progesterone receptor (PR) signaling pathway - cell viability counter screen (AID 1346799; calls by dose curve; further: nearly all actives have a fitted effect of over 45% in size; further: potency means the concentration at half of the fitted maximal effect)
Method in brief: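 Viability was scored by ATP luminescence (CellTiter-Glo, 30 min, room temperature) in the same wells used for the reporter readout, after 16 hr compound exposure of PR-UAS-bla HEK293T cells.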

[2] = qHTS assay to identify small molecule antagonists of the TGF-beta/Smad signaling pathway - cell viability counter screen (AID 1346824); further: nearly all actives have a fitted effect of over 50% in size; further: potency means the concentration at half of the fitted maximal effect
Method in brief: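 Cytotoxicity counter-screen run in the same wells as the beta-lactamase Smad reporter read: CellTiter-Glo luminescence after 30 min at room temperature. HEK 293T SBE-bla cells had 5 hr compound exposure at 37 C with TGF-beta1 (0.25 ng/mL stock).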

[3] = target: Thyrotropin-releasing hormone receptor (Homo sapiens) (UniProt P34981); assay: qHTS assay to identify small molecule antagonists of the thyrotropin-releasing hormone receptor (TRHR) signaling pathway (AID 1346877; active means well fitted inhibition curve with a large enough effect in the repeat runs, not every such curve was filed as active; further: series mostly up to about 51 µM)
Method in brief: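 TRHR-expressing HEK293 cells were seeded, cultured 18 h at 37 °C, then loaded with calcium dye for 2 h. Compounds were pre-incubated 5 min at room temperature before 1 nM TRH (final) was added, and kinetic fluorescence was recorded for 3 min.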

[4] = target: Thyrotropin-releasing hormone receptor (Homo sapiens) (UniProt P34981); assay: qHTS assay to identify small molecule agonists of the thyrotropin-releasing hormone receptor (TRHR) signaling pathway (AID 1346891; calls by dose curve; further: series mostly up to about 58 µM)
Method in brief: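 Kinetic fluorescence (3 min, 1 s intervals) reported intracellular calcium after compound transfer onto TRHR-Hek293 cells pre-loaded with dye for 2 h at 37 °C.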

[5] = Human pregnane X receptor (PXR) small molecule agonists, qHTS cell viability counter screen (AID 1346977); further: nearly all actives have a fitted effect of over 50% in size; further: potency means the concentration at half of the fitted maximal effect
Method in brief: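 HepG2 cells stably carrying the PXR-Luc reporter are cultured with 5% charcoal-stripped FBS and treated with compounds for 24hr. CellTiter-Fluor is added at 23hr and fluorescence is read after 1hr.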

[6] = Caspase-3/7 induction in HepG2 cells by small molecules, qHTS assay (AID 1346978); further: nearly all actives have a fitted effect of over 15% in size; further: potency means the concentration at half of the fitted maximal effect
Method in brief: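 Caspase-3/7 induction was measured by Caspase-Glo 3/7 luminescence (30 min, room temperature) after a 17 hr compound exposure of wild-type HepG2 cells seeded at 2,000 per well and pre-incubated 5 hr.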

[7] = Caspase-3/7 induction in CHO-K1 cells by small molecules, qHTS assay (AID 1346980); further: nearly all actives have a fitted effect of over 15% in size; further: potency means the concentration at half of the fitted maximal effect
Method in brief: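 Luminescent Caspase-Glo 3/7 read (30min, room temperature) quantified apoptosis induction. Cells were wild-type CHO-K1, treated with compound for 17hr at 37 C and 5% CO2.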

[8] = Caspase-3/7 induction in HepG2 cells by small molecules, qHTS cell viability counter screen (AID 1346981); further: nearly all actives have a fitted effect of over 30% in size; further: potency means the concentration at half of the fitted maximal effect
Method in brief: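 Wild-type HepG2 cells (2,000/well) were allowed to settle for 5 hr at 37 C, 5% CO2, then dosed with compounds in DMSO by pin transfer. After 16 hr at 37 C, CellTiter-Fluor was added and fluorescence read 1 hr later.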

[9] = target: Nuclear receptor subfamily 1 group I member 2 (Homo sapiens) (UniProt O75469); assay: Human pregnane X receptor (PXR) small molecule agonists, qHTS assay (AID 1346982); further: nearly all actives have a fitted effect of over 35% in size; further: potency means the concentration at half of the fitted maximal effect
Method in brief: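 PXR-Luc HepG2 cells (CYP3A4 promoter-driven luciferase) were seeded in medium with 5% charcoal-stripped FBS, left 5 hr at 37 C, then exposed to compounds in DMSO for 24 hr. Luminescence was read after ONE-Glo addition.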

[10] = target: Nuclear receptor subfamily 1 group I member 2 (Rattus norvegicus) (UniProt Q9R1A7); assay: Rat pregnane X receptor (rPXR) activation by small molecules, qHTS assay (AID 1346983); details: rPXR luciferase reporter cells, One-Glo luminescence, 24 h; max activation: hits give high values; further: nearly all actives have a fitted effect of over 20% in size
Method in brief: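 Luminescent readout (One-Glo luciferase, 30 min room temperature) followed 24 hr compound treatment at 37 C of rPXR cells plated 2,000 per well and preincubated 5hr; qHTS format with compounds delivered in DMSO.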

[11] = target: Cytochrome P450 2D6 (Homo sapiens) (UniProt P10635); assay: Cytochrome P450 Family 2 Subfamily D Member 6 (CYP2D6) small molecule antagonists: luciferase reporter qHTS assay (AID 1671196); further: series mostly up to about 120 µM; nearly all actives have a fitted effect of over 50% in size
Method in brief: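 CYP2D6 enzyme–substrate mix was held with compound for 10 min at room temperature, then NADPH regeneration solution was added and the reaction ran 1 h at room temperature. Luciferin product was detected by luminescence after 20 min with detection reagent.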

[12] = target: Cytochrome P450 2C19 (Homo sapiens) (UniProt P33261); assay: Cytochrome P450 Family 2 Subfamily C Member 19 (CYP2C19) small molecule antagonists: luciferase reporter qHTS assay (AID 1671197); further: nearly all actives have a fitted effect of over 65% in size; further: potency means the concentration at half of the fitted maximal effect
Method in brief: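 Inhibition of CYP2C19 was scored from loss of luminescence in a P450-Glo proluciferin substrate assay, NADPH-started and run 1 h at 37C, with ketoconazole as positive control.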

[13] = target: Cytochrome P450 2C9 (Homo sapiens) (UniProt P11712); assay: Cytochrome P450 Family 2 Subfamily C Member 9 (CYP2C9) small molecule antagonists: luciferase reporter qHTS assay (AID 1671198); further: nearly all actives have a fitted effect of over 50% in size; further: potency means the concentration at half of the fitted maximal effect
Method in brief: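 Enzyme-substrate mix preincubated with compound 10 min at room temperature; reaction started with NADPH regeneration solution, 1 h 37C. Luminescent luciferin product read after 20 min detection reagent.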

[14] = target: Cytochrome P450 1A2 (Homo sapiens) (UniProt P05177); assay: Cytochrome P450 Family 1 Subfamily A Member 2 (CYP1A2) small molecule antagonists: luciferase reporter qHTS assay (AID 1671199); further: nearly all actives have a fitted effect of over 50% in size; further: potency means the concentration at half of the fitted maximal effect
Method in brief: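 Human CYP1A2 activity measured with a P450-Glo proluciferin substrate; compounds in DMSO preincubated 10 min at room temperature with enzyme-substrate mix, then NADPH regeneration system added for 1 h. Luciferin detection reagent, 20 min, luminescence read.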

[15] = qHTS assay to identify small molecule agonists of the TGF-beta/Smad signaling pathway (AID 1346859; active means well fitted activation curve with a large enough effect in the signal ratio in the repeat runs, not every such curve was filed as active; the % refers to the signal ratio; further: series mostly up to about 77 µM)
Method in brief: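 Dual-wavelength fluorescence (460/530 nm emission) quantified beta-lactamase expression under the Smad binding element in HEK 293T cells following 5 hr compound treatment at 37 C.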

[16] = target: Voltage-gated inwardly rectifying potassium channel KCNH2 (Homo sapiens) (UniProt Q12809); assay: Human Ether-a-go-go-Related Gene (hERG) channel small molecule antagonists: fluorescence cell-based qHTS assay (AID 1671200)
Method in brief: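 First, 1000 cells per well are seeded and cultured overnight at 37 C. Next, FluxOR II dye is loaded for 1 h at room temperature, protected from light. After 10 more minutes, stimulus is added and fluorescence is read.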

[17] = Caspase-3/7 induction in CHO-K1 cells by small molecules, qHTS cell viability counter screen (AID 1346979); further: nearly all actives have a fitted effect of over 35% in size; further: potency means the concentration at half of the fitted maximal effect
Method in brief: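 Seeding: 1,500 CHO-K1 cells/well. Rest: 5hr, 37C. Treatment: compounds in DMSO, 16hr. Read: CellTiter-Fluor, 1hr, fluorescence.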

[18] = qHTS assay to identify small molecule agonists of the TGF-beta/Smad signaling pathway - cell viability counter screen (AID 1346829); further: potency means the concentration at half of the fitted maximal effect; nearly all actives have a fitted effect of over 45% in size
Method in brief: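 After overnight seating at 37 C and 5% CO2, reporter cells got compounds for 5 hr and FRET substrate for 2 hr; cell viability then came from CellTiter-Glo luminescence.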

Chain of Thyrotropin-releasing hormone receptor (Homo sapiens) (P34981 whole entry, looked up): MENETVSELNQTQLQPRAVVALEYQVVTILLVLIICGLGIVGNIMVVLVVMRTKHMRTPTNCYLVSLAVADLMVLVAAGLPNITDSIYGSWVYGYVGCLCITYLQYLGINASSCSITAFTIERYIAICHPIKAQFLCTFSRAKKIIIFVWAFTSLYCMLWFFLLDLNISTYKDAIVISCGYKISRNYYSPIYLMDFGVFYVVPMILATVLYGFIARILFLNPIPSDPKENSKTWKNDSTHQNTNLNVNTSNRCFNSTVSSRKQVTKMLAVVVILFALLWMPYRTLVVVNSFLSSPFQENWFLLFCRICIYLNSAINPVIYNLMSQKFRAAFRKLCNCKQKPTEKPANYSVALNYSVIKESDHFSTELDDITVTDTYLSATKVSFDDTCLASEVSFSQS
Chain of Cytochrome P450 2D6 (Homo sapiens) (P10635 whole entry, looked up): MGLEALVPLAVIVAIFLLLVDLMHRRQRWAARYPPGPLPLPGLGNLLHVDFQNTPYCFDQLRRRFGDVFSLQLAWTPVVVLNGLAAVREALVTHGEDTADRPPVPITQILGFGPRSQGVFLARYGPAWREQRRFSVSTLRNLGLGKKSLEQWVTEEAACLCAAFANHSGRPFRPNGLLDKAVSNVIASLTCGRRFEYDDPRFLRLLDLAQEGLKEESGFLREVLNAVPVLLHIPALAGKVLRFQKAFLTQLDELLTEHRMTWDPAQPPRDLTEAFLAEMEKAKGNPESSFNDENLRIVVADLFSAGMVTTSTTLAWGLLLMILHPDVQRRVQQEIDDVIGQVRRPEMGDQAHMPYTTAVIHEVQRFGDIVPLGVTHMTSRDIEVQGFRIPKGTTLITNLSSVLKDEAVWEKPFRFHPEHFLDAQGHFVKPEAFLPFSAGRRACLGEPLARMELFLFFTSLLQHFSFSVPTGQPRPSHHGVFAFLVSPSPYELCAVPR
Chain of Voltage-gated inwardly rectifying potassium channel KCNH2 (Homo sapiens) (Q12809 whole entry, looked up): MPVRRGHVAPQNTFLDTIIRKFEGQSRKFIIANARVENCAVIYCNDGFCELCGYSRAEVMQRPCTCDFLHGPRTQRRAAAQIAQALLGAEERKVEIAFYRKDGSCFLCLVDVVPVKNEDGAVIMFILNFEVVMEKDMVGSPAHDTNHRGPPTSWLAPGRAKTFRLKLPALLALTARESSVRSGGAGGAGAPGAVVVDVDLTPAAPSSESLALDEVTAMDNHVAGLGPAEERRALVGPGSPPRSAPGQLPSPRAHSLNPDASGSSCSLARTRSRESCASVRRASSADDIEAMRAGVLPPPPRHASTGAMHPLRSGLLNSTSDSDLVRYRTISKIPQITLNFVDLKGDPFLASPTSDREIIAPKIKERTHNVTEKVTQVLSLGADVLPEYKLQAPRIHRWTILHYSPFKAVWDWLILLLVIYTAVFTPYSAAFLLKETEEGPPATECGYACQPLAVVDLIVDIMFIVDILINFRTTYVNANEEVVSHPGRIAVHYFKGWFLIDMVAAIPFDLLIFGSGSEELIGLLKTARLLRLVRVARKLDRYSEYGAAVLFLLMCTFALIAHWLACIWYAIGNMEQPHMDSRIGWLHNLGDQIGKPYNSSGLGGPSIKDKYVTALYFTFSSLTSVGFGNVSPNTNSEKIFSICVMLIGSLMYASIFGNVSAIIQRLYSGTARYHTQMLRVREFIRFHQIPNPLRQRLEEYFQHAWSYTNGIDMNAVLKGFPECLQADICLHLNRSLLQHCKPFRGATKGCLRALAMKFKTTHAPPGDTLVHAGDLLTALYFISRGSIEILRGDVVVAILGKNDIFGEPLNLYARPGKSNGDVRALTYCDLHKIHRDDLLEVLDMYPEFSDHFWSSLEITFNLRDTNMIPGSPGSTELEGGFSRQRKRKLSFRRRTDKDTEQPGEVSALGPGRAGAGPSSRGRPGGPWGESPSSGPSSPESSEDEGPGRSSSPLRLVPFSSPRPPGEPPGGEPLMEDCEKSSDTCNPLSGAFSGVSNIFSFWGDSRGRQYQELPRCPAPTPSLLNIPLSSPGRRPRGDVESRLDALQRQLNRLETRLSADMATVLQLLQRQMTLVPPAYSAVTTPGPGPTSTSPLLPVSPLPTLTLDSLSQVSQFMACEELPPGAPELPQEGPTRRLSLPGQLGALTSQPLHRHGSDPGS
Chain of Nuclear receptor subfamily 1 group I member 2 (Homo sapiens) (O75469 whole entry, looked up): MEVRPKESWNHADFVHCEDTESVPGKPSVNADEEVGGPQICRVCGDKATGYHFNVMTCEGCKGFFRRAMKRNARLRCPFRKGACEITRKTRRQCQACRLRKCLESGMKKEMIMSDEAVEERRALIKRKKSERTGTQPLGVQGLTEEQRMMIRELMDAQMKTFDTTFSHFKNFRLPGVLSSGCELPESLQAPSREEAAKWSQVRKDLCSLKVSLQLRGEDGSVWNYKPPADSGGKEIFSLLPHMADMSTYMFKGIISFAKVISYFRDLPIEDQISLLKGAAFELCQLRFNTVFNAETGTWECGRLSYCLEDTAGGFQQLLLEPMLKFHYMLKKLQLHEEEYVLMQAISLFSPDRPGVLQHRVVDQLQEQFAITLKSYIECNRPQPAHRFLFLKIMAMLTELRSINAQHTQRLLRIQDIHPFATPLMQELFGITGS
Chain of Cytochrome P450 1A2 (Homo sapiens) (P05177 whole entry, looked up): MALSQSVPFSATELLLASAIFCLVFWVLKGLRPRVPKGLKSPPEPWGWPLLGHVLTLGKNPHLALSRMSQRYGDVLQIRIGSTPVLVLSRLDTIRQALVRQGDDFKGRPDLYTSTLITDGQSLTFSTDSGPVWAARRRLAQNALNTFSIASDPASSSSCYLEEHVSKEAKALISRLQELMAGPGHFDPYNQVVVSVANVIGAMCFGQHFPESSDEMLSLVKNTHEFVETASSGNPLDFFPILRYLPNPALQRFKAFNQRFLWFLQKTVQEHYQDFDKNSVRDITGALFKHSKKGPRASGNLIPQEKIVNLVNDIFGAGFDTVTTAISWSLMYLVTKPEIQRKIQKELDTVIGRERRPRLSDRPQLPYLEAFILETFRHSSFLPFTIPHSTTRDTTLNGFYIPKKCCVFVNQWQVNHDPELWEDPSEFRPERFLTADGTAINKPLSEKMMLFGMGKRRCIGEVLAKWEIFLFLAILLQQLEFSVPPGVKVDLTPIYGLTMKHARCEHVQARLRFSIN
Chain of Cytochrome P450 2C19 (Homo sapiens) (P33261 whole entry, looked up): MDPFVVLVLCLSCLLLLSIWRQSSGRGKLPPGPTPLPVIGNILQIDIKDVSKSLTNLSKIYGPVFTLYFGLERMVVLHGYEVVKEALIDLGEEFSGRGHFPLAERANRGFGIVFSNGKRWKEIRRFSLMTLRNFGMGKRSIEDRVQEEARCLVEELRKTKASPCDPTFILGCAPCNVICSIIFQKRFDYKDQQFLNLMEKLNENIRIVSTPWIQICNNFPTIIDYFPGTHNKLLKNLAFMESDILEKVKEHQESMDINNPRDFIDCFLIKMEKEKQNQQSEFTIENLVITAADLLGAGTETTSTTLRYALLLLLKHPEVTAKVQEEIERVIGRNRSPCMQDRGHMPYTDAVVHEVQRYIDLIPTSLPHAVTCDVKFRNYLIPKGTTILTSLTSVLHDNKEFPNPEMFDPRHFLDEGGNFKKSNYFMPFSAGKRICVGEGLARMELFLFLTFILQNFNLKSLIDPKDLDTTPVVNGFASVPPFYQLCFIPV
Chain of Cytochrome P450 2C9 (Homo sapiens) (P11712 whole entry, looked up): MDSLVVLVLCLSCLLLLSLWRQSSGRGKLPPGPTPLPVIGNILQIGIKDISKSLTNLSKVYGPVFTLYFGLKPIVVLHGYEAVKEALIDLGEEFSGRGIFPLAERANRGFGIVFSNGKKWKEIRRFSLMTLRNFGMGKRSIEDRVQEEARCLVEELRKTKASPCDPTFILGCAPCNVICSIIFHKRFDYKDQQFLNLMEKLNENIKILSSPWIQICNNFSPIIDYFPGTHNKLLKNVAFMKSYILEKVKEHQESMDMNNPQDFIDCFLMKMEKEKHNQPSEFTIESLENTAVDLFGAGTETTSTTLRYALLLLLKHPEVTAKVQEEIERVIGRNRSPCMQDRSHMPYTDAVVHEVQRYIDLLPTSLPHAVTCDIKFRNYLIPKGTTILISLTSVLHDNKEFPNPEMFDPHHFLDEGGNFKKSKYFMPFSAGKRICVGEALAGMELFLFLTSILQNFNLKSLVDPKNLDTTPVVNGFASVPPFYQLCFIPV
Chain of Nuclear receptor subfamily 1 group I member 2 (Rattus norvegicus) (Q9R1A7 whole entry, looked up): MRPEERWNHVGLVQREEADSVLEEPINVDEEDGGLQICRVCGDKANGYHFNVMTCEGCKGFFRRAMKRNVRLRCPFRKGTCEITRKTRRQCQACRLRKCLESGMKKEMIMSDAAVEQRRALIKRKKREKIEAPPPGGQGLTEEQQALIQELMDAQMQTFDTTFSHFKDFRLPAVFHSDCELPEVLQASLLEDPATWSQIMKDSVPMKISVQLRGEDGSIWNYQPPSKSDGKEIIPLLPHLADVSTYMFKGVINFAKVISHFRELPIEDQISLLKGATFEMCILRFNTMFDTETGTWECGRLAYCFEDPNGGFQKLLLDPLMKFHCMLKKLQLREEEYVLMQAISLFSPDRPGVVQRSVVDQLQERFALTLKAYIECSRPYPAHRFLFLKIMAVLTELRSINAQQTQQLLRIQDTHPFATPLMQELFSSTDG

Row | SMILES | Potency [1] | Potency [2] | Potency [3] | Potency [4] | Potency [5] | Potency [6] | Potency [7] | Potency [8] | Potency [9] | max activation [10] [%] | Potency [11] | Potency [12] | Potency [13] | Potency [14] | outcome [15] | Potency [16] | Potency [17] | Potency [18]
1 | CCCCCN=C(N)N/N=C/c1c[nH]c2ccc(OC)cc12 | 16.8 µM (active) | 26.8 µM (active) | inactive | inactive | 18.8 µM (active) | 11.9 µM (active) | inactive | 26.6 µM (active) | inactive | -0.704 | inactive | inactive | 38.9 µM (active) | 4.9 µM (active) |  |  |  | 
2 | O=C(Nc1ccc([N+](=O)[O-])cc1)Nc1ccc([N+](=O)[O-])cc1 (tested in a mixture with another compound) | inactive | inactive | inactive | inactive | inactive | inactive | inactive | inactive | inactive |  | inactive | inactive | inactive | inactive | inactive | inactive |  | 
3 | Cc1ccc2nc(-c3ccc(N)cc3)sc2c1S(=O)(=O)O | inactive | inactive | inactive | inactive | inactive | inactive | inactive | inactive | 2.69 µM (active) |  |  | 22.1 µM (active) | 15.7 µM (active) |  |  |  | inactive | 
4 | Oc1ccc(C2(c3ccc(O)c(C4CCCCC4)c3)CCCCC2)cc1C1CCCCC1 | 27.3 µM (active) | 43.6 µM (active) | inactive | inactive | 19.3 µM (active) | 24.3 µM (active) | 13.7 µM (active) | 30.6 µM (active) | 8.63 µM (active) |  |  | 8.94 µM (active) |  | inactive |  |  | 13.7 µM (active) | 49 µM (active)
5 | CCCC(C)C=O (stereo not drawn) | inactive | inactive | inactive | inactive | inactive | inactive | inactive | inactive | inactive |  | inactive | inactive | inactive | inactive | inactive | inactive | inactive | 
6 | CC(C)(C)c1cc(CCC(=O)OCCSCCOC(=O)CCc2cc(C(C)(C)C)c(O)c(C(C)(C)C)c2)cc(C(C)(C)C)c1O | inactive | inactive | inactive | inactive | inactive | inactive | inactive | inactive | inactive |  | inactive | 8.71 µM (active) |  | inactive | inactive | inactive | inactive | 
7 | Cc1c[nH]c(=O)[nH]c1=O | inactive | inactive | inactive | inactive | inactive | inactive | inactive | inactive | inactive |  | inactive | inactive | inactive |  | inactive |  | inactive | 
8 | O=C1c2ccccc2C(=O)c2c(Cl)cccc21 | inactive | inactive | inactive | inactive | inactive | inactive | inactive | inactive | 10.2 µM (active) |  | inactive | 18.8 µM (active) |  | 0.0473 µM (active) | inactive | inactive |  | 
